Potency, outcome and PLD induction data for 13 compounds are collected here from PubChem BioAssay (Tox21).

The structures appear in SMILES notation. A number with no mark means an inactive call. Inconclusive results are not listed. Active and inactive are the calls of the source. Unless noted, calls follow the shape of the dose curve; as a rule, active = well fitted curve in the direction sought with a large enough effect in the repeat runs; inconclusive = weak or mixed curves; inactive = no such curve, though single readings can be large; an effect the other way counts as inactive or inconclusive.

Assay [1] in a line: A CellTox Green Cytotoxicity Assay to monitor cytotoxicity in HepG2 cells - 32 hour (AID 1224883). Also: nearly all actives have a fitted effect of over 50% in size. Also: potency is read from the fitted curve at half-maximal effect. The method in brief:
(§1)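 HepG2 cells, 600/well, preincubated 5 h with CellTox Green dye, then exposed to Tox21 compounds in DMSO at 37 C for up to 40 h. Dead-cell DNA fluorescence read at the indicated time point.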

Assay [2] in a line: qHTS RealTime-Glo MT Cell Viability Assay in HepG2 cells - 16 hour (AID 1224885). Also: nearly all actives have a fitted effect of over 50% in size. Also: potency is read from the fitted curve at half-maximal effect. The method in brief:
(§2)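 Compound treatment began 5 h after plating HepG2 cells (600/well) with NanoLuc luciferase and prosubstrate. Plates stayed at 37 C for 40 h; luminescence was captured at six time points, 0 h through 40 h.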
(In general: Quantitative high-throughput screening tests each substance at several concentrations.)

Assay [3] can be described thus: qHTS RealTime-Glo MT Cell Viability Assay in HEK293 cells - 24 hour (AID 1224886). Also: top concentration of the series differs between compounds; % is scaled to controls: 0 for no effect and ±100 for the full control effect; nearly all actives have a fitted effect of over 50% in size. The method in brief:
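Quantitative high-throughput screen of the Tox21 10K library in HEK293: cells and RealTime-Glo reagents plated together, compound added at 5 h, luminescence monitored through 40 h at 37 C.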

A short description of assay [4]: qHTS RealTime-Glo MT Cell Viability Assay in HEK293 cells - 8 hour (AID 1224887). Also: nearly all actives have a fitted effect of over 50% in size. Also: potency is read from the fitted curve at half-maximal effect. The method in brief: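 600 cells/well were plated with the nonlytic NanoLuc/prosubstrate reagent, pre-incubated 5 h, then given 23 nL of compound in DMSO. Incubation at 37 C for 40 h, with luminescence from viable-cell-reduced substrate read repeatedly from 0 h.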
Assay [5] in a line: A CellTox Green Cytotoxicity Assay to monitor cytotoxicity in HEK293 cells - 16 hour (AID 1224888). Also: nearly all actives have a fitted effect of over 35% in size. Also: potency is read from the fitted curve at half-maximal effect. The method in brief:
(§3)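 HEK293 cells, 600/well, were preincubated 5 hours and then exposed to compounds at 37 C for up to 40 hours. A cell-impermeant cyanine dye staining dead-cell DNA was read by fluorescence at 0, 8, 16, 24, 32 and 40 h time points.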

A short description of assay [6]: qHTS RealTime-Glo MT Cell Viability Assay in HepG2 cells - 0 hour (AID 1224889). The method in brief:
as §2

Assay [7] in a line: A CellTox Green Cytotoxicity Assay to monitor cytotoxicity in HepG2 cells - 8 hour (AID 1224890). Also: nearly all actives have a fitted effect of over 45% in size. Also: potency is read from the fitted curve at half-maximal effect. Put shortly:
as §1

Assay [8] can be described thus: qHTS assay to identify small molecule antagonists of the estrogen receptor alpha (ER-alpha) signaling pathway using the BG1 cell line in the presence of 0.1 nM 17-beta-estradiol - cell viability counter screen (AID 1259241). Also: nearly all actives have a fitted effect of over 40% in size. Also: potency is read from the fitted curve at half-maximal effect. Put shortly:
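In this screen, hormone-deprived VM7Luc4E2 cells were seeded at 4,000 per well, dosed with compound and 0.1 nM estradiol final, and incubated 22 hr at 37C and 5% CO2; fluorogenic live-cell protease signal reported viability.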

Assay [9] can be described thus: qHTS assay to identify small molecule HDAC inhibitors (AID 1259364). Also: top concentration of the series differs between compounds; % is scaled to controls: 0 for no effect and ±100 for the full control effect; nearly all actives have a fitted effect of over 45% in size. Put shortly:
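Wild-type HCT-116 cells, plated overnight at 37 C, exposed to compounds 2 hr at 37 C; luminogenic HDAC-Glo substrate then added 30 min at room temperature. Luminescence reports relative endogenous class I/II HDAC activity.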

A short description of assay [10]: qHTS assay to identify small molecule HDAC inhibitors - cell viability counter screen (AID 1259365). The method in brief:
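Measured quantity is CellTiter-Glo luminescence from wild-type HCT-116 cells after compound incubation of 2hr at 37C, 5% CO2; reagent developed 30min at room temperature.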

Assay [11] can be described thus: qHTS assay to identify small molecule agonists of the sonic hedgehog signaling (Shh) pathway (AID 1259368; calls by dose curve;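 also: NIH/3T3-derived 3T3Gli1-Luc cells carrying a stable Gli1-driven firefly luciferase reporter; series mostly up to about 92 µM; % is scaled to controls: 0 for no effect and ±100 for the full control effect; nearly all actives have a fitted effect of over 15% in size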). The method in brief: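 NIH/3T3-derived 3T3Gli1-Luc cells with stably integrated Gli1-driven firefly luciferase, 2,000 cells/well, compounds added after 4 hr. Incubated 24 hr at 37C, 5% CO2; luminescence read after 30 min with luciferase reagent at room temperature.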

Assay [12] in a line: qHTS assay to identify small molecule antagonists of the sonic hedgehog signaling (Shh) pathway (AID 1259369; calls by dose curve; also: nearly all actives have a fitted effect of over 45% in size; also: potency is read from the fitted curve at half-maximal effect). The method in brief:
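NIH/3T3-derived Gli1-Luc reporter cells plated 4 h, dosed with compound, then stimulated with conditioned medium for 24 h at 37 C. Firefly luciferase luminescence read after 30 min with detection reagent at room temperature.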

A short description of assay [13]: qHTS assay to identify small molecule antagonists of the androgen receptor (AR) signaling pathway using the MDA cell line in the presence of 0.5 nM R1881 - cell viability counter screen (AID 1259242). Also: nearly all actives have a fitted effect of over 45% in size. Also: potency is read from the fitted curve at half-maximal effect. Put shortly:
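MDA-kb2 cells (MMTV-luciferase, AR/GR responsive) were treated with compounds plus 0.5 nM R1881 (final) for 16 hr at 37C, 0% CO2. Viability was then read in the same wells as live-cell protease fluorescence (CellTiter-Fluor, 30 min).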

Assay [14] deals with Estrogen receptor (Homo sapiens) (UniProt P03372). The assay is described as follows: qHTS assay to identify small molecule antagonists of the estrogen receptor alpha (ER-alpha) signaling pathway using the BG1 cell line in the presence of 0.1 nM 17-beta-estradiol (AID 1259244). Put shortly: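 VM7Luc4E2 cells (endogenous full-length ER-alpha, 4×ERE-luciferase), kept 5 days in phenol red-free, charcoal-stripped FBS medium; 4,000 cells/well. Compounds added with 0.1 nM (final) 17beta-estradiol, 22 hr at 37C; luminescence read with ONE-Glo after 30 min.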
Sequence of Estrogen receptor (Homo sapiens) (P03372 whole entry, looked up): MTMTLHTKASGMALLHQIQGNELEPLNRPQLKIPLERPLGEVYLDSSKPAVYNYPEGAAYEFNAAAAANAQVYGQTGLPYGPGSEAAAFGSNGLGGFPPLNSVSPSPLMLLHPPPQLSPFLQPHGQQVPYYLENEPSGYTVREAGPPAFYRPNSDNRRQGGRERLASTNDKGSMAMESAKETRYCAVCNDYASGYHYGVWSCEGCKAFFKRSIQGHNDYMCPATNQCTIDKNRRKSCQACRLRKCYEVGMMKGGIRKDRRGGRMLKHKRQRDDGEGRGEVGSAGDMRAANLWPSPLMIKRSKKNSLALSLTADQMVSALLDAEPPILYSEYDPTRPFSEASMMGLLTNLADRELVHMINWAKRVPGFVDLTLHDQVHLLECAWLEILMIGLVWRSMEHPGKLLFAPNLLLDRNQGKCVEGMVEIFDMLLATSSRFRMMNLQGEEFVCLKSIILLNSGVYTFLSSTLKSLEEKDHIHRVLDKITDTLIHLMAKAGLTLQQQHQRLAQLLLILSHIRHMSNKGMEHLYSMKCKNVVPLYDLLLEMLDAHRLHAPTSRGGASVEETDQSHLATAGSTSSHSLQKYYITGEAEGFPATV

Assay [15] in a line: qHTS assay to identify small molecule antagonists of the sonic hedgehog signaling (Shh) pathway - cell viability counter screen (AID 1259367). Also: % is scaled to controls: 0 for no effect and ±100 for the full control effect; nearly all actives have a fitted effect of over 55% in size. Put shortly: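 Using CellTiter-Fluor, viability of Gli1-Luc reporter 3T3 cells is read by fluorescence in the wells used for the Shh luciferase assay. Treatment lasts 23 hr with conditioned medium, then reagent 1 hr at 37C.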
Assay [16] can be described thus: A CellTox Green Cytotoxicity Assay to monitor cytotoxicity in HEK293 cells - 8 hour (AID 1224884). Also: % is scaled to controls: 0 for no effect and ±100 for the full control effect; nearly all actives have a fitted effect of over 35% in size. Put shortly:
as §3

Assay [17] is described as follows: qHTS assay to identify small molecule agonists of the sonic hedgehog signaling (Shh) pathway - cell viability counter screen (AID 1259366). Also: nearly all actives have a fitted effect of over 50% in size. Also: potency is read from the fitted curve at half-maximal effect. The method in brief:
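In quantitative high-throughput format, 3T3 Gli1-Luc cells were exposed to compounds for 24hr and multiplexed for viability using CellTiter-Fluor, incubated 1hr at 37C before the fluorescence read.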

Assay [18] is described as follows: qHTS assay to identify small molecule phospholipidosis (PLD) inducers (AID 1259344; active = well fitted curve in the direction sought with a large enough effect; an effect the other way counts as inactive or inconclusive; also: % is scaled to controls: 0 for no effect and ±100 for the full control effect). The method in brief: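 Fluorescent phospholipid staining (LipidTOX Red) measured by automated microscopy in fixed HepG2 cells after 24 h treatment; nuclei counterstained with Hoechst 33342; amiodarone as reference inducer.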
The target of assay [19] is Androgen receptor (Homo sapiens) (UniProt P10275). The assay is described as follows: qHTS assay to identify small molecule antagonists of the androgen receptor (AR) signaling pathway using the MDA cell line in the presence of 0.5 nM R1881 (AID 1259243). The method in brief:
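MDA-kb2 cells (MMTV-luciferase, responsive to AR and GR) at 3,000/well, rested 5 h at 37C, 0% CO2, then given compounds plus 0.5 nM R1881 (final) for 16 hr. Luciferase read with ONE-Glo after 30 min at room temperature.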

Sequence of Androgen receptor (Homo sapiens) (P10275 whole entry, looked up): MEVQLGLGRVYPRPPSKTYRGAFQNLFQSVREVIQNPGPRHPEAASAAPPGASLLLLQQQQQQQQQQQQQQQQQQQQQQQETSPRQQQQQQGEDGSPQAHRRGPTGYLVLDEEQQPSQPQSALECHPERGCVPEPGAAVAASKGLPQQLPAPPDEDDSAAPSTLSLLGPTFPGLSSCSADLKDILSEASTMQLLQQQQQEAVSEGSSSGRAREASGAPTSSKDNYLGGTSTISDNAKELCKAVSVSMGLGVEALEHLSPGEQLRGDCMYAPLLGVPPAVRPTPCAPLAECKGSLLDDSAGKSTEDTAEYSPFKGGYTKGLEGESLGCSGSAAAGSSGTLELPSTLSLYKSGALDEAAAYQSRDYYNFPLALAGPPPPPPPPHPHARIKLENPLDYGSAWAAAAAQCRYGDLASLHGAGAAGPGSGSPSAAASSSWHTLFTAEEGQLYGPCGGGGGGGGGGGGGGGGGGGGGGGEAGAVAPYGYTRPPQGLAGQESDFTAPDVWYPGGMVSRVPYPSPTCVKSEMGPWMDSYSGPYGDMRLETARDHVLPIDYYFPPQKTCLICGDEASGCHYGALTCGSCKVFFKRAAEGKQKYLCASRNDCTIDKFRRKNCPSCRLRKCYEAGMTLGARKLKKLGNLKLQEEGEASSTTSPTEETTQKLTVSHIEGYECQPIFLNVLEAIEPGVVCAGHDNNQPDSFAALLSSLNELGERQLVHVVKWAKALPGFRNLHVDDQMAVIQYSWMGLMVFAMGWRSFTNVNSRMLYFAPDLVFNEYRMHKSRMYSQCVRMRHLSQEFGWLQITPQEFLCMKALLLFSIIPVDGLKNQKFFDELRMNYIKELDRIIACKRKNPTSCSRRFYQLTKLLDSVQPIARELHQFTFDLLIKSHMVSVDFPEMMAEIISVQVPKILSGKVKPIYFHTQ

On to `O=C=NC1CCC(CC2CCC(N=C=O)CC2)CC1` (centres undefined), for which the Potency result in assay [1], in assay [2], in assay [3], in assay [4], in assay [5] and in assay [6] was “inactive” each time. The Potency entry in assay [7], in assay [8] and in assay [9] was “inactive” each time. The result in assay [10] and in assay [11] was inactive. In addition, the Potency in assay [12] is 43.3 µM (active).

With `NCCCOCCOCCOCCCN`, the Potency entry in assay [1], in assay [2], in assay [3], in [4], in assay [5] and in assay [6] was “inactive” in each case. In addition, the Potency result in assay [7], in assay [8], in [13], in assay [14], in assay [9] and in [15] was “inactive” each time. For the same compound, the compound was classed as inactive in [10] and in assay [11].

As for `S=C(S)NCCNC(=S)S`, the Potency result in assay [1], in assay [16], in assay [2], in assay [3], in assay [4] and in assay [5] was “inactive” throughout. For the same compound, the Potency entry in [6], in assay [7], in assay [8], in assay [13], in assay [9] and in assay [17] was “inactive” throughout. In addition, the Potency entry in [15] and in assay [12] was “inactive” throughout. Also, the call in assay [10] and in assay [11] was inactive.

Take `CNS(=O)(=O)Cc1ccc2[nH]cc(CCN(C)C)c2c1`: the Potency entry in [1], in assay [16], in assay [2], in [3], in assay [4] and in assay [5] was “inactive” in each case. Also, the Potency entry in assay [6], in [7], in assay [8], in assay [13], in assay [18] and in assay [9] was “inactive” throughout. In addition, the Potency result in [15] and in assay [12] was “inactive” throughout. The compound was called inactive in [10] and in [11].

With `O=C1CCCCCO1`, the Potency result in assay [1], in assay [16], in assay [3], in assay [4], in assay [5] and in assay [6] was “inactive” throughout. For the same compound, the Potency result in [7], in assay [8], in [13], in [14], in [9] and in [17] was “inactive” in each case. The Potency entry in assay [12] is “inactive”. The compound was called inactive in [10] and in assay [11].

For `CC(C)c1ccccc1C(C)C`, the Potency entry in assay [1], in [2], in [3], in assay [4], in assay [5] and in assay [6] was “inactive” each time. The Potency result in assay [7], in assay [8], in assay [13], in assay [9], in [17] and in [15] was “inactive” each time. In assay [12], the Potency result is “inactive”. The compound was classed as inactive in [10] and in [11].

As to `C[C@@H](C1=C(CCN(C)C)Cc2ccccc21)c1ccccn1`, the Potency result in assay [1], in assay [16], in assay [2], in assay [3], in assay [4] and in assay [5] was “inactive” each time. Besides, the Potency result in assay [6], in [7], in assay [8], in assay [13], in assay [18] and in assay [9] was “inactive” in each case. Moreover, the compound was classed as inactive in assay [10] and in [11].

With `O=C1Nc2cc(Cl)ccc2Oc2ccccc21`, the Potency result in [1], in assay [16], in [3], in assay [4], in assay [5] and in assay [6] was “inactive” each time. Besides, the Potency result in assay [7], in assay [13], in assay [9], in [17], in assay [15] and in assay [12] was “inactive” throughout. Further, the Potency in assay [19] was 4.22 µM (active). Further, the outcome in [10] and in [11] was inactive.

As for `CN1CCN(C2=Nc3cc(Cl)ccc3Nc3ccccc32)CC1`, the values for the Potency in [1], in assay [5] and in [17] were 23.9 µM (active), 4.25 µM (active) and 13.3 µM (active), respectively. Further, the Potency entry in assay [16], in assay [4], in assay [6], in [7], in assay [8] and in assay [13] was “inactive” throughout. Moreover, in [9], the Potency result was “inactive”. Besides, the compound was classed as inactive in assay [10] and in assay [11].

Turning to `CCCCCCCCC(CO)CCCCCC` (centres undefined), the Potency result in assay [1], in assay [16], in assay [2], in [4], in assay [5] and in assay [6] was “inactive” throughout. In addition, the Potency entry in assay [7], in assay [8], in [13], in assay [9], in [17] and in assay [12] was “inactive” in each case. Also, the compound was called inactive in assay [10] and in [11].

Consider `NC(N)=NN=C(/C=C/c1ccc([N+](=O)[O-])o1)/C=C/c1ccc([N+](=O)[O-])o1`, for which the Potency in assay [1] is 2.39 µM (active); in assay [2], 2.13 µM (active); in assay [4], 6.01 µM (active); in [5] it was 9.52 µM (active); in assay [7], 9.52 µM (active); in assay [8] it was 11.9 µM (active). For the same compound, the Potency in assay [13] was 6.68 µM (active); in assay [19], 1.88 µM (active); in [17], 2.37 µM (active); in [12], 2.98 µM (active). In addition, the Potency entry in assay [6], in assay [14], in [18] and in assay [9] was “inactive” each time.

For the compound `O=C(NN1CCCC1)NS(=O)(=O)c1ccc(Cl)cc1`, the Potency entry in [1], in assay [2], in assay [3], in assay [4], in assay [5] and in assay [6] was “inactive” in each case. Also, the Potency entry in assay [7], in [8], in assay [13], in assay [14], in assay [9] and in [15] was “inactive” each time. Moreover, the Potency entry in [12] was “inactive”. In addition, the PLD induction in assay [18] is 14% [at 7.66 µM]. The outcome in assay [10] and in assay [11] was inactive.

Turning to `O=C(Nc1ccccc1)OCC(CN1CCCCC1)OC(=O)Nc1ccccc1` (centres undefined), the Potency result in assay [16], in [2], in assay [5], in assay [6], in [7] and in assay [8] was “inactive” throughout. Also, the Potency result in assay [13], in assay [18] and in assay [9] was “inactive” in each case. Moreover, the compound was classed as inactive in assay [10] and in [11].
